Results filed as inconclusive are left out. The source made the active and inactive calls.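 The calls were made as follows, unless noted: active = viability increase at or above a cutoff of the median across tested compounds plus 3 SD (cut at about 8.5% in these data, passing the limit was not always enough); inconclusive = some gains above the cutoff, reason not given; inactive = the rest.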
Key:
[1] = reducers of endogenous Her2 protein level, primary screen, SKBR3 breast tumor cells, AlphaScreen, ATP viability (AID 461;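 active = Her2 level under about 52% in both replicate screens, with viability over 70% of control, limit read from the data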;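 as to Her2 level: lower value means less Her2 protein in the cells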;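 as to viability: percent of carrier control wells set as 100% viability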); settings: 18-24 h, measured here: SKBR3 viability, ATP luminescence, at 10 µM
[2] = target: Receptor tyrosine-protein kinase erbB-2 (Homo sapiens) (UniProt P04626); assay: as above; settings: 18-24 h, at 10 µM, stronger effect = lower value
Chain of Receptor tyrosine-protein kinase erbB-2 (Homo sapiens) (P04626 whole entry, looked up): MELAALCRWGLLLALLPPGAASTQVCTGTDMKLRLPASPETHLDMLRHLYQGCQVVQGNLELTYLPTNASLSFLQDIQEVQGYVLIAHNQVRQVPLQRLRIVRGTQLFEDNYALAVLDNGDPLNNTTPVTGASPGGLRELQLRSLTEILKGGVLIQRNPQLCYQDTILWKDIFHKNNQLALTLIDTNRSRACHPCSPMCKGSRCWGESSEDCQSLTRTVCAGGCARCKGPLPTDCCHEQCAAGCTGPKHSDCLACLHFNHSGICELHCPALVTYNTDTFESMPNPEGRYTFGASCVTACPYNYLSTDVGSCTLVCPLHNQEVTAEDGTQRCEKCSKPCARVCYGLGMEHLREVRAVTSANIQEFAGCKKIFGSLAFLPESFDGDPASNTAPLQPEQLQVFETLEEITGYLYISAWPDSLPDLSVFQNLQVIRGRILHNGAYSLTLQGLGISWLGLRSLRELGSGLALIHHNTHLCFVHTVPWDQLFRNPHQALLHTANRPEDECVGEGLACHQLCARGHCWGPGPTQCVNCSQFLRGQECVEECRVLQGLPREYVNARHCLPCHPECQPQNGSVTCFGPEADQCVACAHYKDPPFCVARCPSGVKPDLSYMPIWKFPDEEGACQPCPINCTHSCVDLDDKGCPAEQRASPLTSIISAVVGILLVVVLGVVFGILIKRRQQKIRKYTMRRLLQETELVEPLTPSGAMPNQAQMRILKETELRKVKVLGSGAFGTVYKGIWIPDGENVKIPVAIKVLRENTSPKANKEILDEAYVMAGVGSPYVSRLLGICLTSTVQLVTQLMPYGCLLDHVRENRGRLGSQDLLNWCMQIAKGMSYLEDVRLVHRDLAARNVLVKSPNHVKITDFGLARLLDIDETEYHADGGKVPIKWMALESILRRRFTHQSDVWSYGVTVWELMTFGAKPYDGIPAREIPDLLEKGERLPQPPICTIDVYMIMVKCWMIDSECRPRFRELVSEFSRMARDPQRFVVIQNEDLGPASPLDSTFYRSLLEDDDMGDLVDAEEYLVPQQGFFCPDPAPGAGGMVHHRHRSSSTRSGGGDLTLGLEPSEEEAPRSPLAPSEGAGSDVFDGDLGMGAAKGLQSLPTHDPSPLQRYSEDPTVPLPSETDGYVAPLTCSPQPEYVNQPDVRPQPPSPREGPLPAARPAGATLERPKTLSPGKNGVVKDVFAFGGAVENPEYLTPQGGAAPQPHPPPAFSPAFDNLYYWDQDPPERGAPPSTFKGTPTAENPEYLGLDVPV

[3] = SK-BR-3 cell growth inhibitors, pilot screen, 24 h, human (AID 572;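 active = viability at or below 10% of carrier control in both of two separate runs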;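 also: compound exposure lasted between 18 and 24 h rather than exactly 24 h; 100% = carrier-treated control wells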); settings: SK-BR-3 viability, CellTiter-Glo luminescence, at 10 µM, stronger effect = lower value
[4] = HUVEC growth inhibition – cell-based, human, primary screen (AID 575;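 active = viability at or below 30% in both replicate assays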;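 also: 100% = median of untreated cell wells with 0.1% DMSO on each plate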); settings: HUVEC proliferation, CellTiter-Glo luminescence, 72 h; at 10 µM; stronger effect = lower value
[5] = growth inhibitors of H69AR lung tumor, primary screen, human, duplicate replicates (AID 580;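 active = viability at or under a set limit in both replicates, limit being median viability minus 3 SD, cut at about 48% in these data, passing the limit was not always enough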;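 also: 100% = mean luminescence of untreated wells and 0% = no signal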); settings: H69AR lung tumor cells viability, ATP luminescence, 72 h; at 10 µM; stronger effect = lower value
[6] = reversal of MRP1-mediated doxorubicin resistance, pilot screen, H69AR cells, doxorubicin co-treatment (AID 601;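 active = viability loss from added drug above about 55%, and viability with drug at most 40%, in both replicates, limit read from the data, passing the limit was not always enough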); settings: CellTiter-Glo, 72 h, at 10 µM; for differential viability (reversal): stronger effect = higher value
[7] = 384-well plate pilot, post-Golgi transport modulator project, inhibition of yeast transport mutant growth (AID 636; in the data active = inhibition above about 31%); settings: absorbance 615 nm, about 18 h, stronger effect = higher value
[8] = growth suppression of yeast trafficking mutant, preliminary HTS, modulators of trafficking downstream of Golgi apparatus project, 1536-format plate, OD 615 nm (AID 637; in the data active = inhibition above about 30%); settings: yeast transport mutant growth, absorbance 615 nm, 18 h; stronger effect = higher value
[9] = OD615 S. cerevisiae growth inhibition, permissive medium, pilot counter-assay, permissive growth control for S. cerevisiae lifespan shortening project (AID 705;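 active = growth inhibition above 25% in both replicates, a cutoff set 3 SD above the mean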); settings: OD615, 24 h, at 10 µM, stronger effect = higher value
[10] = Restrictive medium S. cerevisiae growth inhibition, OD615, pilot screen of yeast lifespan reduction project, restrictive growth control (AID 706;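 active = growth inhibition above a set limit, 3 SD over mean compound inhibition, in both replicates, cut at about 43% in these data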;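 also: modified DeaD lifespan yeast strain shifted to restrictive glucose medium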); settings: OD615, 48 h, at 10 µM, stronger effect = higher value
[11] = viability gain of MRP-1-high H69AR cells under doxorubicin, pilot screen, MRP-1 activator project, CellTiter-Glo, duplicate (AID 807); settings: H69AR viability with doxorubicin, CellTiter-Glo luminescence; at 10 µM; stronger effect = higher value;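 also: compound pretreatment 18-22 h then 72 h combined with doxorubicin; 0% = doxorubicin alone and 100% = vehicle without doxorubicin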
[12] = growth suppression of beta-catenin knockout HCT116, pilot screen, human colon tumor cells (AID 823;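 active = cell viability at or below a set limit in both duplicate runs, the limit being the all-compound median minus 4 SD, cut at about 23% in these data, passing the limit was not always enough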;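 also: 0% = wells killed by 20 µM Hyamine and 100% = untreated DMSO cell wells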); settings: CellTiter-Glo, 60 h, at 10 µM, stronger effect = lower value
[13] = growth suppression of PTEN-deleted HCT116, pilot screen, cell-based, HCT116 clonal line, CellTiter-Glo (AID 824;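 active = viability at or below 27.92% in each of two runs, the all-compound median minus 4 SD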;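 also: 0% = 20 µM Hyamine control and 100% = vehicle cell control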); settings: 60 h, at 10 µM, stronger effect = lower value
[14] = inhibitors of the yeast RAM network, pilot screen, dse1pr::URA3 reporter, 5-FOA selection (AID 869;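 active = inhibition over a set limit, the all-compound mean plus 3 SD, in both replicate runs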;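 also: 0% = DMSO wells with no growth and 100% = 10 µM 1-NA-PP1 with full growth; RAM network block rescues cells from 5-FOA so hits raise OD615 growth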); settings: S. cerevisiae dse1pr::URA3 5-FOA growth, OD615, 2 d; at 10 µM; stronger effect = higher value; strain carries analog-sensitive mutant Cbk1 kinase
[15] = RAM signaling pathway blockade in yeast – S. cerevisiae, Pdr1DBD-CYC8 efflux-inhibited sensitized strain, primary screen (AID 1298;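 active = RAM network inhibition above 8.4% in each of two replicates, 3 SD over the compound average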;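 also: 0% = DMSO untreated cells without growth and 100% = 10 µM 1-NA-PP1 full growth; higher means more yeast growth rescued from 5-FOA killing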); settings: S. cerevisiae cbk1-as DSE1-URA3 strain, 5-FOA growth OD615, 2 d; at 50 µM; stronger effect = higher value
[16] = H69AR cells + 2 uM doxorubicin, measured here: viability with 2 uM doxorubicin, stronger effect = lower value
[17] = H69AR cells, compound alone cytotoxicity

Structure (SMILES)	viability [1]	Her2 level [2]	viability [3]	viability [4]	viability [5]	differential viability (reversal) ([6]; H69AR cells + 2 uM doxorubicin)	viability [6, 16]	viability [6, 17]	inhibition [7]	inhibition [8]	growth inhibition [9]	growth inhibition [10]	viability increase [11]	viability [12]	viability [13]	inhibition [14]	RAM network inhibition [15]
COC(=O)Cn1c(CN2CCN(c3ccccc3F)CC2)nc2c1c(=O)n(C)c(=O)n2C	104%	95% (inactive)	104% (inactive)	95.3% (inactive)	93.8% (inactive)	6.45% (inactive)	87.3%	93.8%	-3.73% (inactive)	3.33% (inactive)	-7.25% (inactive)	-1.94% (inactive)	0.3% (inactive)	97.4% (inactive)	90.1% (inactive)	2.47% (inactive)	6.25% (inactive)
COC(=O)CCCCC(=O)C1C(=O)CC(C)(C)C(C(=O)OC)C1=O (stereo not given)	91.5%	118% (inactive)	91.5% (inactive)	91.2% (inactive)	91.7% (inactive)	-3.76% (inactive)	95.5%	91.7%	2.08% (inactive)	-8% (inactive)	-15.7% (inactive)	-6.2% (inactive)	-1.69% (inactive)	94.4% (inactive)	93.6% (inactive)	1.31% (inactive)	-0.78% (inactive)
O=S(=O)(c1ccccc1)N1CCN(S(=O)(=O)c2ccccc2)C1	83.5%	102% (inactive)	83.5% (inactive)	97.5% (inactive)	95.8% (inactive)	7.07% (inactive)	88.7%	95.8%	-3.21% (inactive)	-4.5% (inactive)	-7.65% (inactive)	6.15% (inactive)	-1.27% (inactive)	93.8% (inactive)	93.5% (inactive)	-0.14% (inactive)	3.22% (inactive)
COc1ccccc1CNC(=O)C1CCC(CNc2c(N3CCOCC3)c(=O)c2=O)CC1 (stereo not given)	90.5%	126% (inactive)	90.5% (inactive)	86.7% (inactive)	105% (inactive)	12% (inactive)	92.8%	105%	1.03% (inactive)	3% (inactive)	-3.5% (inactive)	8.34% (inactive)	0.11% (inactive)	101% (inactive)	104% (inactive)	1.35% (inactive)	3.53% (inactive)
CC1CCN(S(=O)(=O)c2cccc(C(=O)Nc3ccccn3)c2)CC1	86%	104% (inactive)	86% (inactive)	86.7% (inactive)	94.3% (inactive)	-2.55% (inactive)	96.8%	94.3%	4.1% (inactive)	1.83% (inactive)	8.12% (inactive)	3.79% (inactive)	-1.96% (inactive)	93.9% (inactive)	97.7% (inactive)	-0.08% (inactive)	4.54% (inactive)
COc1ccc(-c2nc(CCNC(=O)c3ccco3)cs2)cc1OC	96.5%	102% (inactive)	96.5% (inactive)	89.2% (inactive)	77.9% (inactive)	0.52% (inactive)	77.4%	77.9%	-4.67% (inactive)	-2.95% (inactive)	-4.64% (inactive)	-8.75% (inactive)	-3.3% (inactive)	95.3% (inactive)	87.7% (inactive)	0.415% (inactive)	-1.56% (inactive)
COc1ccccc1N1CCN(CC(O)c2ccc3cc[nH]c3c2)CC1 (stereo not given)	99%	112% (inactive)	99% (inactive)	95.6% (inactive)	88.8% (inactive)	11.4% (inactive)	77.4%	88.8%	-3.33% (inactive)	2.46% (inactive)	3.54% (inactive)	5.26% (inactive)	-4.68% (inactive)	60.7% (inactive)	61.7% (inactive)	1.87% (inactive)	1.54% (inactive)
COc1ccc(N(CC(=O)Nc2cc(C)ccc2C)S(=O)(=O)c2c(C)nn(C)c2C)cc1	92%	114% (inactive)	92% (inactive)	73.8% (inactive)	93.2% (inactive)	-0.425% (inactive)	93.6%	93.2%	-0.38% (inactive)	-3% (inactive)	-7.38% (inactive)	-20.5% (inactive)	-2.75% (inactive)	83.8% (inactive)	80.3% (inactive)	0.14% (inactive)	7.15% (inactive)
CCOCCCNC(=O)Cn1ncc2c(=O)oc3ccccc3c21	95%	98% (inactive)	95% (inactive)	81.5% (inactive)	90.5% (inactive)	-3.42% (inactive)	93.9%	90.5%	1.79% (inactive)	-2.83% (inactive)	7.44% (inactive)	15.2% (inactive)	-0.6% (inactive)	101% (inactive)	94.3% (inactive)	-0.73% (inactive)	1.15% (inactive)
COc1cccc(CNC(=O)Cn2c(=O)oc3ccccc32)c1OC	110%	99% (inactive)	110% (inactive)	89.8% (inactive)	92.3% (inactive)	0.115% (inactive)	92.2%	92.3%	-6.27% (inactive)	-0.67% (inactive)	-9.48% (inactive)	-12.4% (inactive)	-0.35% (inactive)	104% (inactive)	91% (inactive)	0.75% (inactive)	-0.26% (inactive)
